The text below walks through data of PubChem BioAssay (EPA / NIEHS).

As usually defined, the AC50 is the concentration giving half of the maximal activity seen.

Active and inactive are the calls of the source. How the source made its calls: active means hit-call score of the fitted dose curve at least 0.9, where 1 is the maximum; inactive means score below 0.9.

Read-out in test [1]: Vascular endothelial growth factor receptor 2 (Homo sapiens) (UniProt P35968)
In words: BSK_4H_VEGFRII: BioMAP Diversity Plus: 4H Assay for Vascular endothelial growth factor receptor 2 (VEGFR2) Biomarker Activity (AID 2283031). As to conditions: primary human endothelial cells (HUVEC); actives raise or lower the signal. In outline: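 Primary human umbilical vein endothelial cells in the BioMAP 4H system were dosed with test chemical, and 24 h later VEGFRII was measured by ELISA. Activity was fitted bidirectionally against DMSO as negative control and baseline.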

Read-out in test [2]: Human Leukocyte Antigen - DR isotype (HLADR), HLA-DRA (gene 3122)
In words: BSK_BE3C_HLADR: BioMAP Diversity Plus: BE3C Assay for Human Leukocyte Antigen - DR isotype (HLADR) Biomarker Activity (AID 2283032). As to conditions: primary human bronchial epithelial cells; actives raise or lower the signal. In outline: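 Chemicals are dosed onto BE3C bronchial epithelial cultures of human origin and left 24 h. HLA-DR is then measured by ELISA, and the endpoint is fitted in both directions using DMSO as the activity baseline.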

Read-out in test [3]: Vascular cell adhesion molecule 1 (VCAM1), VCAM1 (gene 7412)
In words: BSK_4H_VCAM1: BioMAP Diversity Plus: 4H Assay for Vascular cell adhesion molecule 1 (VCAM1) Biomarker Activity (AID 2283033).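 On outcome: cell-surface VCAM-1 protein measured by ELISA.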 The conditions noted are these: primary human endothelial cells (HUVEC); actives raise or lower the signal. The procedure, abridged: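 Chemicals are added to primary human umbilical vein endothelial cells. After 24 h, VCAM-1 levels are measured by ELISA. Values come from bidirectional fitting referenced to DMSO.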

Read-out in test [4]: Interferon-gamma inducible Protein 10 (IP10), CXCL10 (gene 3627)
In words: BSK_BE3C_IP10: BioMAP Diversity Plus: BE3C Assay for Interferon-gamma inducible Protein 10 (IP10) Biomarker Activity (AID 2283034). The conditions noted are these: primary human bronchial epithelial cells; actives raise or lower the signal. The procedure, abridged:
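IP-10 quantified by ELISA serves as the endpoint. Cells: primary human bronchial epithelium, read 24 h after compound addition. Activity is derived by bidirectional fitting with DMSO as negative control.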

Read-out in test [5]: Monokine induced gamma interferon (MIG), CXCL9 (gene 4283)
In words: BSK_BE3C_MIG: BioMAP Diversity Plus: BE3C Assay for Monokine induced gamma interferon (MIG) Biomarker Activity (AID 2283035).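 On outcome: MIG protein measured by ELISA in BE3C cultures after 24 h of dosing.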 As to conditions: primary human bronchial epithelial cells; actives raise or lower the signal. In outline:
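ELISA quantified MIG after 24 h exposure of primary bronchial epithelial cultures, analysed in both directions relative to DMSO. Cytotoxicity tracked in parallel cultures by sulforhodamine B staining.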

Read-out in test [6]: Transforming growth factor beta 1 (TGFb1), TGFB1 (gene 7040)
The test can be described thus: BSK_BE3C_TGFb1: BioMAP Diversity Plus: BE3C Assay for Transforming growth factor beta 1 (TGFb1) Biomarker Activity (AID 2283036;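 further: TGF-b1 protein level measured by ELISA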). The conditions noted are these: primary human bronchial epithelial cells; actives raise or lower the signal. The procedure, abridged: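 Bronchial epithelial primary cells are treated with test chemical, then TGF-b1 is quantified by ELISA after 24 hours. Values derive from bidirectional fitting against DMSO, with cytotoxicity checked by SRB staining in parallel cultures.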

Read-out in test [7]: Plasminogen activator inhibitor-1 (PAI1), SERPINE1 (gene 5054)
The test can be described thus: BSK_BE3C_PAI1: BioMAP Diversity Plus: BE3C Assay for Plasminogen activator inhibitor-1 (PAI1) Biomarker Activity (AID 2283037). As to conditions: primary human bronchial epithelial cells; actives raise or lower the signal. In outline: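 Values derive from bidirectional fitting against DMSO baseline of PAI-1 levels, measured by ELISA in human bronchial epithelial cells 24 h after compound addition.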

Read-out in test [8]: urokinase plasminogen activator (uPA), PLAU (gene 5328)
In words: BSK_BE3C_uPA: BioMAP Diversity Plus: BE3C Assay for urokinase plasminogen activator (uPA) Biomarker Activity (AID 2283038).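 On outcome: uPA protein level quantified by ELISA in cell cultures; uPA read one day after compound addition.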 The conditions noted are these: primary human bronchial epithelial cells; actives raise or lower the signal. The procedure, abridged:
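Human primary bronchial epithelial cells were exposed to chemical for 24 h, then uPA levels were measured by ELISA. Responses were fitted bidirectionally against DMSO as negative control and baseline. Parallel SRB staining of total protein gauged overt cytotoxicity.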

Read-out in test [9]: Urokinase-type plasminogen activator receptor (uPAR), PLAUR (gene 5329)
The test can be described thus: BSK_BE3C_uPAR: BioMAP Diversity Plus: BE3C Assay for Urokinase-type plasminogen activator receptor (uPAR) Biomarker Activity (AID 2283039).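 Further: cells exposed to compound for one day before measurement.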 As to conditions: primary human bronchial epithelial cells; actives raise or lower the signal. The procedure, abridged:
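Steps: dose human primary bronchial epithelial cells, incubate 24 h, measure uPAR by ELISA, then fit gain- or loss-of-signal response bidirectionally relative to DMSO.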

Read-out in test [10]: Interleukin-6 (IL6), IL6 (gene 3569)
In words: BSK_CASM3C_IL6: BioMAP Diversity Plus: CASM3C Assay for Interleukin-6 (IL6) Biomarker Activity for (AID 2283040). The conditions noted are these: primary human coronary artery smooth muscle cells; actives raise or lower the signal.

Read-out in test [11]: Tissue plasminogen activator (tPA), PLAT (gene 5327)
The test can be described thus: BSK_BE3C_tPA: BioMAP Diversity Plus: BE3C Assay for Tissue plasminogen activator (tPA) Biomarker Activity (AID 2283041).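 On outcome: tPA level quantified by ELISA one day after compound addition.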 The conditions noted are these: primary human bronchial epithelial cells; actives raise or lower the signal. In outline: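 Gain- or loss-of-signal in tPA, measured by ELISA, derived by bidirectional fitting against DMSO. Cells: human primary bronchial epithelial; read at 24 h after chemical dosing.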

Read-out in test [12]: Interleukin-8 (IL8), CXCL8 (gene 3576)
In words: BSK_CASM3C_IL8: BioMAP Diversity Plus: CASM3C Assay for Interleukin-8 (IL8) Biomarker Activity (AID 2283042).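 Further: IL-8 protein level quantified by ELISA.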 The conditions noted are these: primary human coronary artery smooth muscle cells; actives raise or lower the signal.

Read-out in test [13]: Human Leukocyte Antigen - DR isotype (HLADR), HLA-DRA (gene 3122)
The test can be described thus: BSK_CASM3C_HLADR: BioMAP Diversity Plus: CASM3C Assay for Human Leukocyte Antigen - DR isotype (HLADR) Biomarker Activity (AID 2283043).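 Further: cell-surface HLA-DR protein level quantified by ELISA.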 As to conditions: primary human coronary artery smooth muscle cells; actives raise or lower the signal.

Read-out in test [14]: Macrophage colony-stimulating factor (MCSF), CSF1 (gene 1435)
In words: BSK_CASM3C_MCSF: BioMAP Diversity Plus: CASM3C Assay for Macrophage colony-stimulating factor (MCSF) Biomarker Activity (AID 2283044).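 Further: M-CSF protein amount quantified by ELISA after 24 h exposure.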 As to conditions: primary human coronary artery smooth muscle cells; actives raise or lower the signal.

Read-out in test [15]: Low-density lipoprotein receptor (LDLR), LDLR (gene 3949)
In words: BSK_CASM3C_LDLR: BioMAP Diversity Plus: CASM3C Assay for Low-density lipoprotein receptor (LDLR) Biomarker Activity (AID 2283045).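 Further: LDLR protein level on the cell surface quantified by ELISA.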 As to conditions: primary human coronary artery smooth muscle cells; actives raise or lower the signal.

Read-out in test [16]: Monocyte Chemoattractant Protein-1 (MCP1), CCL2 (gene 6347)
In words: BSK_CASM3C_MCP1: BioMAP Diversity Plus: CASM3C Assay for Monocyte Chemoattractant Protein-1 (MCP1) Biomarker Activity (AID 2283046).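 Further: MCP-1 level quantified by ELISA 24 h after dosing.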 As to conditions: primary human coronary artery smooth muscle cells; actives raise or lower the signal.

Test [17] is described as follows: BSK_CASM3C_Proliferation: Cell Proliferation Assessment in the BioMAP Diversity Plus: CASM3C Assay (AID 2283047).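 Further: sulforhodamine B total protein stain as relative cell number at 560 nm; sub-confluent cells exposed 48 h before staining; fitted both ways against DMSO so gain or loss of cell number.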 As to conditions: primary human coronary artery smooth muscle cells.
Read-out in test [18]: Monokine induced gamma interferon (MIG), CXCL9 (gene 4283)
The test can be described thus: BSK_CASM3C_MIG: BioMAP Diversity Plus: CASM3C Assay for Monokine induced gamma interferon (MIG) Biomarker Activity (AID 2283048). The conditions noted are these: primary human coronary artery smooth muscle cells; actives raise or lower the signal.

Read-out in test [19]: serum amyloid A (SAA), SAA1 (gene 6288)
In words: BSK_CASM3C_SAA: BioMAP Diversity Plus: CASM3C Assay for serum amyloid A (SAA) Biomarker Activity (AID 2283049).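 Further: SAA protein level quantified by ELISA.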 The conditions noted are these: primary human coronary artery smooth muscle cells; actives raise or lower the signal.

A short description of test [20]: BSK_CASM3C_SRB: Viability Assessment in the BioMAP Diversity Plus: CASM3C Assay (AID 2283050).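 Further: total protein by SRB staining as cytotoxicity measure in parallel cultures.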 The conditions noted are these: primary human coronary artery smooth muscle cells.

On to `CCCCCCOCCO`, for which the result in test [1], in test [2], in test [3], in [4], in test [5] and in test [6] was inactive. Also, the result in test [7], in [8], in test [9], in [10], in test [11] and in [12] was inactive. Further, the result in [13], in [14], in [15], in [16], in test [17] and in test [18] was inactive. The outcome in test [19] and in [20] was inactive.

Regarding `CN1CCN(Cc2cc(-c3ccc4[nH]c(=O)oc4c3)co2)[C@@H](c2ccc(F)cc2)C1`, the result in [1], in test [2], in [3], in test [4], in test [5] and in test [6] was inactive. For the same compound, the outcome in [7], in [8], in test [9], in [10], in test [12] and in [13] was inactive. Moreover, the result in [14], in [15], in [18], in [19] and in test [20] was inactive. The AC50 in [11] was 3.27 µM (active); in test [16], 0.736 µM (active); in test [17], 12.3 µM (active).

For `Nc1ccccc1N`, the result in [1], in [2], in [4], in test [5], in [6] and in test [7] was inactive. Further, the result in [8], in test [9], in [10], in [11], in test [12] and in test [13] was inactive. For the same compound, the result in [14], in [15], in test [16], in test [17], in [18] and in test [19] was inactive. In test [20], the result was inactive. Also, the AC50 in test [3] is 4.07 µM (active).

As to `CC1(C)NC(=O)NC1=O`, the result in [1], in [2], in test [3], in test [4], in [5] and in [6] was inactive. For the same compound, the outcome in test [7], in test [8], in [9], in test [10], in [11] and in test [12] was inactive. In addition, the result in test [13], in test [14], in [15], in test [16], in test [17] and in test [18] was inactive. Also, the outcome in [19] and in test [20] was inactive.

Regarding `CNCc1cc(F)ccc1Oc1ccc(Cl)c(Cl)c1`, the result in test [1], in test [3], in test [4], in test [5], in test [6] and in [7] was inactive. Moreover, the result in test [8], in test [9], in test [10], in [11], in test [12] and in [13] was inactive. Further, the result in test [14], in test [16], in test [18], in test [19] and in [20] was inactive. Moreover, the AC50 in [2] is 27.9 µM (active); in [15], 13.8 µM (active); in test [17], 22 µM (active).

For the compound `Cc1nc(-c2ccc3c(c2)CCN(CCC2CCC(NC(=O)/C=C/c4ccc(F)cc4)CC2)CC3)no1` (stereo not given), the outcome in [1], in test [6], in test [7], in test [9], in [10] and in [11] was inactive. Further, the result in test [12], in test [14] and in test [15] was inactive. For the same compound, the AC50 is 12.8 µM (active) in test [2]; 9.3 µM (active) in test [3]; 15 µM (active) in test [4]; 13.5 µM (active) in [5]; 9.94 µM (active) in test [8]; 9.3 µM (active) in [13]. Further, the AC50 was 13.8 µM (active) in [16]; 5.83 µM (active) in test [17]; 11.7 µM (active) in test [18]; 9.3 µM (active) in test [19]; 9.3 µM (active) in test [20].
